From ChEMBL document CHEMBL3988442, “University of Dundee, Small-Polar-MMV Screening Library” (2021)
Hit rate of the full screen: of about 48,000 compounds, about 13,000 (27%) showed an effect of 50% or more. Some of the results follow.

Test system: Wolbachia pipientis
Test: Anti-Wolbachia Cell-Based Screen
Assay type: functional
Design: scale not given: in the data most compounds retested in dose-response had high values
Settings: 5 µM

| SMILES | Percent Effect |
| --- | --- |
| Cc1ccc2cc(C(=O)N3CCS(=O)(=O)CC3)[nH]c2c1 | -4.814% |
| Cc1nnc(CN(C)CC(=O)N2CCCN(C3CCCC3)CC2)n1C | -1.28% |
| Cc1nnc([C@@H]2CCO[C@@H]3CCN(C(=O)Cc4ccsc4)C[C@@H]32)o1 | -11.03% |
| COC(=O)c1ccc(S(=O)(=O)N2CCC(Oc3cccnn3)CC2)cc1 | -19.83% |
| Cc1nc(CNc2nc3c(s2)c(C)nn3C)cs1 | -20.12% |
| CNC(=O)[C@H]1C[C@@H]2CN(Cc3cccc(C)c3)C[C@H]1O2.O=C(O)C(F)(F)F | 116.6% |
| Cc1nc(CN2CCCN(CC(=O)N(C)C(C)(C)C#N)CC2)no1 | 10.3% |
| c1ccc(N2CCC(c3ccncc3)CC2)cc1 | 167% |
| O=C1CCCN1Cc1ncn2c1CN(C(=O)NC1CCCCC1)CCC2 | 133.6% |
| CN1CCC(N(Cc2ccccc2)C(=O)c2ccn3ccnc3c2)CC1 | 0.1453% |
| O=C(NCCN1CCOCC1)NCc1cccnc1-n1cccn1 | -2.618% |
| CC(=O)NCC(=O)N1CCOCC(Cc2ccc3c(ccn3C)c2)C1 (centres undefined) | 143.9% |
| CCCN1CCCC2(CCN(c3nccc(OC)n3)C2)C1=O (centres undefined) | 1.241% |
| O=C(O)C(F)(F)F.O=C(c1ccccn1)N1CCn2cnc(COCC3CC3)c2C1 | 22.66% |
| CCN(CC)S(=O)(=O)N1CCCN(CC2CCCO2)CC1 (centres undefined) | 96.25% |
| O=C(c1ccno1)N1CCO[C@]2(CCC[C@@H]2COCc2ccncc2)C1 | -0.3534% |
| CC(C)COC(C)C(=O)N1CCCCC1 (centres undefined) | 22.01% |
| CSc1ccc(OC(C)C(=O)Nc2cc[nH]n2)cc1 (centres undefined) | 1.482% |
| COc1ccc(NC(=O)c2nc3ccccc3n(C)c2=O)cc1OC | 120.1% |
| Cc1csc(C2CCCCN2C(=O)CCCn2cccn2)n1 (centres undefined) | -9.362% |
| Cc1ccc(CN2CCC[C@]3(C(=O)O)CN(C)C[C@@H]3C2)s1.O=C(O)C(F)(F)F.O=C(O)C(F)(F)F | 119.8% |
| CC(C)N(C(=O)c1csc(-c2ccoc2)n1)C1CCOCC1 | -5.774% |
| CC(C)(C)OC(=O)N1CCC(NC2CC2)CC1 | -10.91% |
| CC(C(=O)Nc1ncccn1)N1CCCN(c2nccs2)CC1 (centres undefined) | -8.894% |
| CS(=O)(=O)N1CCO[C@@H]2CN(C(=O)Cc3cccs3)CC[C@@H]2C1 | 99.33% |
| c1coc(-c2[nH]c3ncccc3c2CN2CCCOCC2)c1 | 122.9% |

| SMILES | Percent Effect |
| --- | --- |
| COc1ccccc1-c1ccc(C(=O)N2C[C@H]3CC[C@@H]2CN(C)C3)cc1 | 3.488% |
| Cc1noc(C2CCCN(C(=O)c3cc(-c4ccccc4)on3)C2)n1 (centres undefined) | 95.63% |
| COc1ccc(C)cc1-n1c(COC(C)C)n[nH]c1=O | 0.04984% |
| CCNc1ncc(C(=O)NC2CCOCC2)cn1 | -0.8414% |
| O=C(NCCC1CCCCO1)c1coc(COc2ccc(F)cc2)n1 (centres undefined) | -18.68% |
| O=C(Cn1cccn1)NCC(c1cccs1)N1CCCC1 (centres undefined) | -1.128% |
| Cn1c(CN2CCCCC2)nnc1C1CCN(c2nccc(N)n2)CC1 | -10.02% |
| CC(=O)N1CCC(C(=O)NCCN2CCC(C)CC2)CC1 | -2.341% |
| COc1ccc(CNC2CCN(c3ccccc3)C2)cc1O (centres undefined) | 14.8% |
| CCC(SC)C(=O)N1CCC(n2cccn2)CC1 (centres undefined) | -7.031% |
| CC1(C)CNC(=O)c2nc(CCN3CCC(C(N)=O)CC3)[nH]c2C1 | -47.56% |
| CC1(C)CN(C(=O)c2ccccc2-n2cncn2)CC1(C)O (centres undefined) | -36.51% |
| COCC(=O)NCc1cc(=O)n2c(n1)CN(Cc1nccs1)CCC2 | 109.1% |
| COc1ccc(C2(NCc3c(C)nc4c(C)cccn34)CCCC2)cc1.O=C(O)CC(O)(CC(=O)O)C(=O)O | 147.1% |
| CCOc1cncc(N2CCCC2c2nnc3n2CCCCC3)n1 (centres undefined) | 129.6% |
| CN(C)C(=O)CN1CCN(c2ccnc3c(F)ccc(F)c23)CC1 | 6.891% |
| CCCNC(=O)c1cc(Br)cc(S(=O)(=O)N2CCOCC2)c1F | -12.55% |
| COc1ccc(CN2CCCC(n3cccn3)C2)c(Cl)c1OC (centres undefined) | 1.14% |
| COc1ccccc1OC1CCN(C(=O)c2c[nH]c(=O)[nH]c2=O)CC1 | -1.274% |
| CC(=O)N1CCCN(CCCSCc2ccccc2)CC1 | -18.43% |
| O=C(C[C@@H]1COC[C@H]2CN(Cc3ccc(F)cc3)C[C@@H]12)N1CCOCC1.O=C(O)C(F)(F)F | 19.83% |
| Cc1ccc(CNC(=O)N2CCN(S(C)(=O)=O)CC2)n1C | -9% |
| COCC1CCCN(c2cncc(OCc3ccccc3)n2)C1 (centres undefined) | 88.62% |
| CCC(NC(=O)CCNC(=O)c1ccccc1F)c1cc(C)ccn1 (centres undefined) | -12.53% |
| CN1CCCN(C(=O)NCCNc2cnccn2)CC1 | 104.7% |
| O=C(O)C(F)(F)F.O=C(O)C(F)(F)F.c1coc(CN2CCCn3c(CN4CCOCC4)nnc3C2)c1 | 102% |

| SMILES | Percent Effect |
| --- | --- |
| COCCN(CC(C)C)c1cc(C)ncn1 | 0.855% |
| COc1ccc2cc(-c3n[nH]cc3CN3CCSCC3)ccc2c1 | -6.074% |
| CN(Cc1ccc(F)cc1)C(=O)NCc1nnc2n1CCC2 | 105% |
| CC(=O)NCCc1ccc(S(=O)(=O)N(C)C(C)C(C)(C)C)s1 (centres undefined) | -15.89% |
| Cc1cc(NCCc2nnc(N)s2)nc(-c2ccccc2)n1 | 97.75% |
| Cc1ccc(CN(C)Cc2ncc(C(C)(C)C)o2)o1 | 106.2% |
| Cc1ncc(CN2CCC3(CC2)CC(=O)N(C)C3)cn1 | -13.29% |
| CC1CCCN1Cc1cccc(C(=O)Nc2ccc3c(c2)CCC3=O)c1 (centres undefined) | 51.3% |
| CN(Cc1cc(-c2cccnc2)no1)C(=O)c1cccn1C | -14.42% |
| CCc1n[nH]c(C2CN(C(=O)c3cnns3)CCO2)n1 (centres undefined) | -10.08% |
| CC(=O)N(C)C(c1cccnc1)c1ccc(F)c(F)c1 (centres undefined) | 0.3352% |
| CN(C)C(=O)CO[C@H]1CO[C@@]2(CCN(Cc3ccsc3)C2)C1.O=C(O)C(F)(F)F | -11.41% |
| Cn1cccc1C(=O)N1C[C@@H]2COC[C@]2(CNS(C)(=O)=O)C1 | -3.959% |
| CN(Cc1cccc2ncccc12)C(=O)CCC(F)(F)F | -3.963% |
| CC(C)c1ocnc1C(=O)Nc1cccc(Cn2ccccc2=O)c1 | 74.78% |
| COCc1noc(C2(c3cccc(Cl)c3)CCOCC2)n1 | -3.313% |
| c1coc(CNCC2Cn3nncc3CO2)c1 (centres undefined) | 91.63% |
| CN(C)C(C(=O)NCC(F)(F)F)c1cccc(F)c1 (centres undefined) | -4.686% |
| Cc1ccnc(NCCSc2nccn2C)n1 | -1.785% |
| CCc1ccc(CN(C)Cc2cnc(S(=O)(=O)CC)n2CCOC)cc1 | -8.303% |
| CCc1n[nH]c(C2CN(C(=O)c3cnc(C)nc3CC)CCO2)n1 (centres undefined) | 106.1% |
| O=C(CN1CCS(=O)(=O)CC1)NC1CCCCc2ccccc21 (centres undefined) | -11.03% |
| CC(C)(C)OC(=O)NCC1CCCCN1Cc1ccncc1 (centres undefined) | -3.492% |
| O=C(NCc1nnc2n1CCCCC2)N(Cc1ccccn1)C1CC1 | -22.11% |
| CCn1ccnc1CN1CCN(C(C)C(=O)N2CCCCCC2)CC1 (centres undefined) | 83.63% |
| CCc1cnc(NC2CCc3c(ccc(=O)n3C)C2)nc1 (centres undefined) | -4.602% |

| SMILES | Percent Effect |
| --- | --- |
| CC(C)(C)Oc1ccccc1CNC(=O)C1CCCOC1 (centres undefined) | -47.48% |
| CCN(CC)S(=O)(=O)N1C[C@@H](O)[C@H](Oc2cccc(F)c2)C1 | 71.42% |
| Cc1n[nH]c(C2CN(CCCOc3ccc(F)cc3)CCO2)n1 (centres undefined) | -9.596% |
| CC1CN(C(=O)c2cnn(-c3ccccn3)c2C(C)C)CC(C)(C)O1 (centres undefined) | 3.589% |
| O=C1OCCN1CCNCC1(O)CCCN(CCC2CCCCC2)C1=O (centres undefined) | 3.585% |
| Cn1ncc2c1C(COCC1CC1)CN(c1ncc(F)cn1)C2 (centres undefined) | 102.8% |
| COc1ccc(C(C)NCCc2ccc(NC(C)=O)cc2)cc1F (centres undefined) | 98.08% |
| CC(C)C(C)N1Cc2cccc(NCC(=O)N(C)C)c2C1 (centres undefined) | 11.84% |
| CC(C)NC(=O)NC[C@H]1OC[C@@H](NCc2ccncc2)[C@@H]1O | 2.532% |
| CSC(C)CCN1CCCn2nc(CNC(=O)C3CCC3)cc2C1 (centres undefined) | -26.67% |
| CCCS(=O)(=O)N1CCO[C@H]2[C@H](OCc3ccccn3)CC[C@@H]21.O=C(O)C(F)(F)F | -14.38% |
| Cc1nccn1CCC1CCCCN1C(=O)c1ccc2[nH]nnc2c1 (centres undefined) | -0.5329% |
| COCCc1noc(CN2CCN(CC(O)c3ccccc3)CC2)n1 (centres undefined) | 5.305% |
| COc1ccc(Oc2nccc3occc23)cc1CN1CCCC1 | 7.902% |
| CN(C)C(=O)COCC1CN(Cc2ccco2)Cc2ncn(C)c21.O=C(O)C(F)(F)F.O=C(O)C(F)(F)F (centres undefined) | 91.74% |
| CN(c1ccccc1)S(=O)(=O)c1cc2c(c(C(=O)O)c1)OCCO2 | 4.597% |
| CC(C)Oc1cc(N2CCCC(O)C2)nc(N)n1 (centres undefined) | -24.67% |
| Cc1cc(NCc2cc3n(n2)CCCN(S(C)(=O)=O)C3)ncn1 | -6.593% |
| Cc1cccc(C)c1OCCNC(=O)C[S+]([O-])C1CCCC1 (centres undefined) | 0.9364% |
| COc1ccc(CN2CCN(C3CCc4ccccc4C3)CC2)cc1O (centres undefined) | 105.5% |
| Cc1nnc2n1CCN(C(=O)CN1C(=O)CSc3ccccc31)C2 | -16.29% |
| Cc1cc(CNC(=O)NCC(O)c2cccc(F)c2)no1 (centres undefined) | -1.718% |
| CCCc1cc(N2CCC(NCCc3ccc(O)cc3)CC2)nc(C)n1 | 19.96% |
| CN1CCO[C@@H]2CN(C(=O)c3ccc4[nH]ccc4c3)CC[C@@H]2C1.O=C(O)C(F)(F)F | -13.85% |
| CCOc1ccc(-c2ccnc(C)n2)cc1C(=O)O | -6.535% |
| CN(C)c1ccc(CC(=O)N2CCOCC(O)C2)cc1 (centres undefined) | -50.44% |
